# p53ts 39C kill: p53ts cell cytotoxicity, nonpermissive temperature | H1299-p53A138V viability at 39C, ATP luminescence, 24 h | Potency, µM (titrated, usually from 46.1 µM), without a hit: at the highest dose activity change, negative = cell killing, actives largely listed as cytotoxic | 1.5% of 130,000 active; further: on the % scale 0 is the no-effect control and ±100 the full control effect; nearly all actives have a fitted effect of over 55% in size
# Imprint erasure: induces erasure of genomic imprints in mouse ES cells; mouse ES Peg3-LacZ reporter, beta-gal luminescence, 40 h; Potency, µM (doses to about 60.7 µM), for inactives: at the top dose activity change, positive = activation, actives largely listed as activators; 0.02% of 110,000 active; AID 1948
#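 Imprint erasure is scored as LacZ activity from the silenced maternal Peg3 allele in feeder-free female ES cells cultured 40 h with LIF. Luminescence is normalized to in-plate negative controls and fitted to the Hill equation.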
# p53ts 32C tox: kills p53ts cells at the permissive temperature | H1299-p53A138V at 32C, ATP luminescence viability, 24 h | Potency, µM (highest dose often 46.1 µM), without a hit: at the top dose activity change, negative = cytotoxicity, usual class: cytotoxic | 0.93% of 130,000 active | AID 924;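 further: 0% = DMSO and -100% = full killing by reference compound; nearly all actives have a fitted effect of over 55% in size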
#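 H1299-p53 A138V cells (temperature-sensitive p53) exposed 24 h to up to 46 uM compound at 32C, where p53 is wild-type in conformation. Viability read as ATP luminescence and normalised to DMSO and 100 uM tamoxifen. AC50 fitted with the Hill equation.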
# Starred values were filed as active, the others as inactive; ? = inconclusive; · = not tested or not shown; [ ] = another dose, or the depositor's remark. Rows were chosen to be rich in hits. Some 1.8% of all compounds tested hit in one or more screens of this group. The call rests on the fitted dose curve; in most records, active means well fitted curve in the direction sought with a large enough effect; inconclusive means small, poorly fitted or top-dose-only effect, or another doubt; inactive means no such curve, though single readings can be large; an effect the other way counts as inactive or inconclusive. Potency means the concentration at half of the fitted maximal effect.
SMILES,p53ts 39C kill,Imprint erasure,p53ts 32C tox
COc1cc2c(cc1NC(=O)/C=C/c1cc(OC)c(OC)c(OC)c1)oc1ccccc12,-7.4%,·,·
O=C(Nc1ccc2oc(-c3cccc(Cl)c3Cl)nc2c1)c1cccc(Br)c1,10µM*,-8.4%[10.9 µM],?
O=C(Nc1ccc(NC(=O)c2ccco2)nc1)c1ccccn1,12.6µM*,-90.0%,12.6µM*
COc1ccc(-c2cc(C(=O)Nc3c(C)nn(Cc4ccc(Cl)cc4)c3C)no2)cc1,-20.3%,-13.4%,-13.6%
Cc1cccc(NC(=O)c2nc(S(C)(=O)=O)ncc2Cl)c1,?,-42.3%[10.9 µM],?
CCOc1ccc(-c2cc(C(=O)NCc3ccccc3)c3c(-c4ccc(CC)cc4)[nH]nc3n2)cc1,0.0%,5.4%[10.9 µM],0.6%
COc1ccc(-c2nc(-c3ccc(NC(=O)c4ccncc4)cc3)no2)cc1OC,-15.0%,-7.1%,-4.8%
COc1cc2c(cc1OC)CN(C(=O)C(C)(C)C)CC2,0.8%,-1.6%,-0.8%
CCOC(=O)c1sc(NC(=O)C2CC2)cc1C,12.6µM*,-58.8%,12.6µM*
FC(F)(F)c1cc(CO[C@@H]2CCCN[C@H]2c2ccccc2)cc(C(F)(F)F)c1,20µM*,·,?
CC(=O)Nc1nonc1NC(C)=O,-4.8%,-0.6%,-2.3%
CSc1cccc(Nc2cc(C(=O)NCCCN(Cc3ccccc3)C(C)C)c3ccccc3n2)c1,15.8µM*,-13.2%[10.9 µM],?
Cc1ccc(-c2noc(-c3ccc(N4CCC(C)CC4)c([N+](=O)[O-])c3)n2)cc1,-24.0%,-3.2%[10.9 µM],-8.4%
CC(=O)Nc1cccc(NC(=O)CSc2ncc(-c3ccc(Cl)cc3)n2Cc2ccco2)c1,12.6µM*,-14.7%,?
O=C1c2ccccc2NC(c2ccc3c(c2)OCO3)N1O (stereo not drawn),-27.5%,-42.2%,?
Cc1ccc(NC2=C/C(=N\S(=O)(=O)c3cccs3)c3ccccc3C2=O)c(C)c1,7.08µM*,·,3.16µM*
COc1ccccc1-c1nc2cc3ccccc3cc2nc1-c1ccccc1OC,-7.5%,·,·
Cc1ccc(-c2nc3cccnc3s2)cc1NC(=O)Cc1ccccc1,?,-26.8%[10.9 µM],?
NS(=O)(=O)c1ccc(NC(=O)c2csnn2)cc1,13.9%,-14.7%[10.9 µM],-3.0%
O=S(=O)(NCc1ccc(F)cc1)c1ccc2[nH]c3c(c2c1)CCCC3,·,·,9.1%
COc1ccc(-n2ccn(CC(=O)Nc3ccc(C)cc3C)c(=O)c2=O)cc1,-0.2%,-12.4%[10.9 µM],-4.4%
CC(C)C(=O)Nc1ccc(NC(=O)c2cccs2)cn1,-7.7%,-0.7%,-16.9%
O=C(Nc1cc(F)ccc1F)N1CCC(CN2CCOCC2)CC1,·,·,-8.6%
c1cc2c(cc1C1CCCCC1)c1c3n2CCN[C@H]3CCC1,10µM*,-22.4%,25.1µM*
CCOC(=O)COc1ccc(/C=C(\C#N)c2nc3ccc(C)cc3[nH]2)cc1OC,20.6%,-15.9%[10.9 µM],-17.9%
SMILES,p53ts 39C kill,Imprint erasure,p53ts 32C tox
CC(C)n1c(-c2ccc(N(C)C)cc2)nc2ccccc21,?,-20.1%,?
O=C(Nc1ccc(NC(=O)C2CCCCC2)cn1)c1ccco1,5.01µM*,-65.0%,3.98µM*
COCCNC(=O)CSc1nc2ccccc2nc1Cc1ccc(C)cc1,-7.5%,-6.9%[10.9 µM],-1.0%
COc1cc(OC)c(NC(=O)CSc2nc3ccncc3[nH]2)cc1Cl,1.5%,-14.5%[10.9 µM],-6.7%
COc1ccc(NC(=O)C2CCCN(c3ncnc4c3nc3n4CCCCC3)C2)c(OC)c1 (stereo not drawn),·,·,-18.1%
COc1ccc(C2CC(c3cccs3)=Nc3ccccc3S2)cc1 (stereo not drawn),47.1%,·,25.1µM*
CSc1nn(CC(=O)Nc2ccc(C)cc2C)c(N)c1S(=O)(=O)c1ccc(Cl)cc1,?,-5.3%[10.9 µM],34.9%
CC(C)(C)c1ccc(-c2nc(NC(=O)CSc3ncnc4sc5c(c34)CCCC5)ns2)cc1,11.1%,-8.2%[10.9 µM],-8.6%
C=CCNC1=C2C[C@@H](C)C[C@H](OC)[C@H](O)[C@@H](C)/C=C(\C)[C@H](OC(N)=O)[C@@H](OC)/C=C/C=C(\C)C(=O)NC(=CC1=O)C2=O,·,23.6%[10.9 µM],·
Cc1cc2c(nc1C)CCCN2C[C@H](O)CN1CCCc2nc(-c3ccc(Br)cc3)ccc21,8.9%[9.22 µM],·,-2.7%[9.22 µM]
O=C1[C@H]2[C@H]3[C@H](O)[C@H](O)C/C(=N/OCc4ccccc4)[C@H]3CC[C@@H]2C(=O)N1c1cccc(Oc2ccccc2)c1,-0.6%[9.22 µM],·,-0.3%[9.22 µM]
CC1=CC(C)(C)Nc2ccc(OC(=O)CN3C(=O)CCC3=O)cc21,15.8µM*,·,?
CN=CC1=C(O)c2ccccc2C1=O,-4.5%,-26.0%,-9.5%
O=C(Cn1c(=O)n(-c2ccccc2)c(=O)c2c3c(sc21)CCCC3)Nc1cccc(F)c1,9.9%,-3.1%[10.9 µM],9.8%
CCOC(=O)c1cnc(-n2nc(C)cc2C)nc1N(C)C,2µM*,-55.1%,3.16µM*

# Screening results (PubChem BioAssay)
